According to PubChem BioAssay AID1850 (Southern Research Specialized Biocontainment Screening …, 2009):
Screen size: about 310,000 compounds; about 1,000 (0.32%) were called active. A selection follows. Results with a measured potency or affinity are listed apart. Unmarked numbers belong to inactive results. How the calls were made is not given here. Where a SMILES comes first, the peptide text is derived from it. The star is where a group is joined. Boc = CC(C)(C)OC(=O)*

Test: Inhibition of PhoP regulon, Salmonella typhi GFP reporter cells, confirmation, 4 h (AID 1850);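 further: 0% = induced wells with vehicle and 100% = uninduced wells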
Details: Salmonella Typhi PhoP-promoter GFP reporter, fluorescence, at 50 µM, stronger effect = higher value
`COc1ccccc1/C=N/NC(=O)c1nnn(-c2nonc2N)c1CSC1=NCCS1` gave an inhibition of -3.46%.
With `COc1cc(/C=C/C(=O)Nc2ccncc2)cc(OC)c1OC` the inhibition was 9.98%.
Work on `Cc1nn(-c2ccccc2)c(N2CCCC2)c1/C=N/NC(=O)c1cc(-c2cccs2)nc2ccccc12` yielded an inhibition of -12.2%.
`CCOC(=O)C1(CCCc2ccccc2)CCN(C(=O)CCN2CCCCC2=O)CC1` gave an inhibition of -9.1%.
Compound `O=C(c1ccc(COc2ccccc2Cl)o1)N1N=C(C(F)F)CC1(O)C(F)F` (stereo unspecified) has an inhibition of -0.36%.
`Cc1ccc(C(O)P(=O)(Oc2ccccc2)Oc2ccccc2)cc1` (stereo unspecified) showed an inhibition of -35.5%.
`COc1ccc(NC(=O)CCN2C(=O)C3CC=C(Cl)CC3C2=O)cc1` (stereo unspecified) gave an inhibition of -3.04%.
Compound `C#CCOCCOCCOCCNc1nc(N2CCN(C(=O)CCCCCCCCCCNC(=O)[C@H](CO)n3cc(CCCSC)nn3)CC2)nc(N2CCN(C(=O)CCCCCCCCCCNC(=O)[C@H](CCCCN)n3cc(C[C@@H](C)CC)nn3)CC2)n1` has an inhibition of -5.02%.
For `C#CCOCCOCCOCCNc1nc(N2CCN(C(=O)CCCCCCCCCCNC(=O)[C@H](CO)n3cc(CCCSC)nn3)CC2)nc(N2CCN(C(=O)CCCCCCCCCCNC(=O)[C@H](CCCN=C(N)N)n3cc(C[C@@H](C)CC)nn3)CC2)n1`, the inhibition was 25.4%.
In the case of `C#CCOCCOCCOCCNc1nc(N2CCN(C(=O)CCCCCCCCCCNC(=O)[C@@H](CCC(=O)O)n3cc(CCCCCN)nn3)CC2)nc(N2CCN(C(=O)CCCCCCCCCCNC(=O)[C@H](CO)n3cc(CCCCCN)nn3)CC2)n1`, the inhibition is reported as -6.21%.
`C#CCOCCOCCOCCNc1nc(N2CCN(C(=O)CCCCCCCCCCNC(=O)[C@@H](CCC(=O)O)n3cc(CCCCCN)nn3)CC2)nc(N2CCN(C(=O)CCCCCCCCCCNC(=O)[C@H](CO)n3cc(CCCSC)nn3)CC2)n1` showed an inhibition of -11.4%.
Compound `C#CCOCCOCCOCCNc1nc(N2CCN(C(=O)CCCCCCCCCCNC(=O)Cn3cc(C[C@@H](C)O)nn3)CC2)nc(N2CCN(C(=O)CCCCCCCCCCNC(=O)[C@H](CCCCN)n3cc(C[C@@H](C)CC)nn3)CC2)n1` has an inhibition of 14.8%.
For `C#CCOCCOCCOCCNc1nc(N2CCN(C(=O)CCCCCCCCCCNC(=O)[C@@H](CCC(=O)O)n3cc(CCCCCN)nn3)CC2)nc(N2CCN(C(=O)CCCCCCCCCCNC(=O)[C@H](CCCCN)n3cc(C[C@@H](C)CC)nn3)CC2)n1`, the inhibition was -7.23%.
`CC1CCCN(C(=O)C23CCC(C)(C(=O)C2)C3(C)C)C1` (stereo unspecified) showed an inhibition of -4.73%.
In the case of `COc1cc(CCC(=O)N2CC(C)OC(C)C2)cc(OC)c1OC` (stereo unspecified), the inhibition is reported as -14.2%.
Work on `CC(C)CN(C(=O)CN(C)C(=O)c1ccco1)c1c(N)n(CC(C)C)c(=O)[nH]c1=O` yielded an inhibition of -1.06%.
For `Cc1cc2oc(=O)cc(Cn3ncc(Cl)c(Cl)c3=O)c2cc1Cl`, the inhibition was -3.81%.
`Cc1cccc(OCCNc2cc(N3CCN(C)CC3)ccc2[N+](=O)[O-])c1` gave an inhibition of -4.31%.
Compound `COC(=O)[C@@H](NC(=O)c1ccccc1)[C@@H](C)O` has an inhibition of -3.17%.
In the case of `COc1cccc(CN2CC(C(=O)NC3CCC3)CCC2=O)c1` (stereo unspecified), the inhibition is reported as -3.12%.
Work on `C/C(=N\Nc1ccccc1Cl)c1ccc(-n2ccnc2)cc1` yielded an inhibition of 7.81%.
Work on `CCCCOC(=O)c1ccc(NC(=O)COC(=O)CSc2nc(C)cc(C)n2)cc1` yielded an inhibition of -5.18%.
For `CNCCC1Sc2ccccc2Oc2ccccc21` (stereo unspecified), the inhibition was 10.6%.
In the case of `CN(C)CCC1Sc2ccccc2Oc2ccccc21` (stereo unspecified), the inhibition is reported as -1.34%.
Compound `COc1ccccc1NC(=O)CSc1nnc(CCC(=O)Nc2ccccc2F)n1C` has an inhibition of -5.48%.
In the case of `Cc1ccc(C(=O)Nn2cnnc2)cc1`, the inhibition is reported as -11.2%.
`COc1cc(C2NC(=O)NC(O)(C(F)(F)F)C2C(=O)c2cccs2)ccc1O` (stereo unspecified) gave an inhibition of -4.52%.
Compound `O=C1NC(c2ccccc2)C(C(=O)c2cccs2)C(O)(C(F)(F)F)N1` (stereo unspecified) has an inhibition of 0.79%.
With `O=C1NC(c2ccncc2)C(C(=O)c2cccs2)C(O)(C(F)(F)F)N1` (stereo unspecified) the inhibition was 2.95%.
Work on `CCOC(=O)C1C(c2cccs2)NC(=O)N(C)C1(O)C(F)(F)F` (stereo unspecified) yielded an inhibition of -2.14%.
`CCc1nnc(NC(=O)CN2CCN(CC)CC2)s1` showed an inhibition of -8.02%.
`Nc1c2ccccc2nc2ccccc12` showed an inhibition of 17.1%.
In the case of `Cc1cccc2nc3ccccc3cc12`, the inhibition is reported as -7.86%.
For `COCCNC(=O)c1ccc(CN2CCC(Cc3ccccc3)CC2)cc1`, the inhibition was -1.7%.
In the case of `CCOC(=O)C1CCN(C(=O)c2ccccc2NS(=O)(=O)c2ccc(C)cc2)CC1`, the inhibition is reported as -7.2%.
In the case of `CC(Sc1nnc(N)s1)C(=O)Nc1ccc2c(c1)OCCO2` (stereo unspecified), the inhibition is reported as -3.64%.
With `CCCNC(=O)Cn1cnc([N+](=O)[O-])n1` the inhibition was -4.49%.
`CC(Cc1ccccc1)NC(=O)Cc1ccc([N+](=O)[O-])cc1` (stereo unspecified) showed an inhibition of -4.09%.
With `CCOC(=O)C(NC(C)=O)C(O)c1ccc([N+](=O)[O-])cc1` (stereo unspecified) the inhibition was 3.41%.
Work on `O=[N+]([O-])c1ccc(C(O)C(CO)NC(=S)Nc2ccccc2)cc1` (stereo unspecified) yielded an inhibition of 11.5%.
Compound `O=C(O)CC(Cc1ccc(Cl)cc1)C(=O)Nc1ccc([N+](=O)[O-])cc1` (stereo unspecified) has an inhibition of -5.39%.
`O=C(Cc1ccccc1)NC(C(=O)O)C(O)c1ccc([N+](=O)[O-])cc1` (stereo unspecified) gave an inhibition of 3.65%.
In the case of `NC(CO)C(O)c1ccc([N+](=O)[O-])cc1` (stereo unspecified), the inhibition is reported as -4.54%.
`Cc1ccc([N+](=O)[O-])cc1S(=O)(=O)NCc1cccnc1` showed an inhibition of -0.437%.
`COc1ccc(CC(=O)NC(C)C2COc3ccccc3O2)cc1OC` (stereo unspecified) gave an inhibition of 0.47%.
`O=C(NNS(=O)(=O)c1ccc(Cl)cc1)c1cccc(S(=O)(=O)N2CCOCC2)c1` showed an inhibition of 6.08%.
In the case of `CC1CCN(C2CC(=O)N(c3ccccc3)C2=O)CC1` (stereo unspecified), the inhibition is reported as -1.51%.
For `CC1(C)Cc2cccc(OCC(=O)OCC(=O)NCc3ccc(F)cc3)c2O1`, the inhibition was 5.2%.
Work on `CC1(NC(=O)c2cccc(S(=O)(=O)N3CCN(c4ccccc4)CC3)c2)CCS(=O)(=O)C1` (stereo unspecified) yielded an inhibition of -4.48%.
`CN1CC(C(=O)c2ccc(Cl)cc2)C(c2ccccc2F)C1` (stereo unspecified) gave an inhibition of -5.31%.
Work on `CN1CC(C(=O)c2ccc(Cl)cc2)C(c2ccccc2)C1` (stereo unspecified) yielded an inhibition of -0.32%.
Work on `CN(C)Cc1cnc2ccc(Cl)cn12` yielded an inhibition of 2.3%.
`COc1ccc(/C=N\NS(=O)(=O)c2ccc(C)cc2)cc1COc1ccccc1[N+](=O)[O-]` showed an inhibition of 2.43%.
`Cc1ccc(CNC(=O)CSc2ncc(C(=O)Nc3ccccc3)c(=O)n2C)cc1` gave an inhibition of 6.4%.
Compound `CC(C)CC(NC(=O)OC(C)(C)C)C(=O)NC(C(=O)N1CCCC1C(N)=O)C(C)C` (stereo not drawn) (Boc-Leu-Val-Pro-NH2; configuration not given here) has an inhibition of -15.4%.
`CC(C)(C)OC(=O)N1CCC[C@@H]1CO` gave an inhibition of -5.17%.
`O=c1[nH]c(=O)n(CCC2=CCCCC2)c(O)c1C=NC1CCN(Cc2ccccc2)CC1` gave an inhibition of 5.62%.
For `CC1CCCCN1CC(=O)c1ccc2cc[nH]c2c1` (stereo unspecified), the inhibition was -0.31%.
`Cc1ccc(CC2S/C(=C(/C#N)C(=O)NCc3ccco3)N(c3ccccc3)C2=O)cc1` (stereo unspecified) showed an inhibition of -3.66%.
Compound `Cc1ccc(S(=O)(=O)NC(=NC2CCCCC2)c2ccccc2)cc1` has an inhibition of 5.09%.
With `CC(=O)Nc1nonc1NC(=O)CSc1ccccn1` the inhibition was 2.24%.
For `COc1cc([N+](=O)[O-])cc(/C=N/NC(=O)CSc2nnc(-c3ccccc3)n2C)c1O`, the inhibition was -13.2%.
`O=[N+]([O-])c1cccc(/C=N/Nc2ccccn2)c1` gave an inhibition of 8.41%.
For `COc1ccc(O)c(/C=N/Nc2nc3ccccc3[nH]2)c1`, the inhibition was 7.61%.
`CCN(CC)c1ccc(/C=N/Nc2nc3ccccc3[nH]2)c(O)c1` gave an inhibition of 13.9%.
In the case of `COc1cc([N+](=O)[O-])cc(/C=N/NC(=O)Cn2nccc2C)c1O`, the inhibition is reported as 14.4%.
In the case of `Cc1nonc1NC(=O)CSc1ccccn1`, the inhibition is reported as 6.57%.
`O=[N+]([O-])c1ccc(/C=N/Nc2ccccn2)cc1` gave an inhibition of -0.36%.
`COc1cccc(N2CCN(C(=O)C3CCN(S(=O)(=O)c4ccc5c(c4)oc(=O)n5C)CC3)CC2)c1` gave an inhibition of 8.62%.
For `Cc1ccc(C)c(-c2csc(-c3cccnc3)n2)c1`, the inhibition was 1.2%.
In the case of `COc1ccc(-c2cc(-c3ccc(O)cc3)nc(N)c2C#N)cc1`, the inhibition is reported as -1.2%.
`N#C/C(=C\c1ccccc1Cl)C(=O)Nc1ccccn1` showed an inhibition of 2.25%.
`COC(=O)COc1ccc(C(C2C(=O)CC(C)(C)CC2=O)C2C(=O)CC(C)(C)CC2=O)cc1` showed an inhibition of -2.61%.
In the case of `NC(=S)NNC(=O)c1cccc(Br)c1`, the inhibition is reported as -6.69%.
In the case of `Cc1ccc(-n2nc(C)c(C(C)(O)C(F)(F)F)c2N)cc1` (stereo unspecified), the inhibition is reported as 9.79%.
`O=C(NC(Cc1ccccc1)C(=O)O)/C(=C\c1ccccc1)NC(=O)c1ccc(Br)o1` (stereo unspecified) showed an inhibition of -5.27%.
For `COc1cccc(NC(=O)c2ccc(NC(=O)C(C)C)cc2)c1`, the inhibition was -3.48%.
Compound `Cc1ccc(N2N=C(c3ccc(F)cc3)CC2c2ccco2)cc1` (stereo unspecified) has an inhibition of -33.1%.
With `CC1CN(C(=O)COC(=O)c2ccc(N(C)C)cc2)CC(C)O1` (stereo unspecified) the inhibition was 1.66%.
With `COc1ccc(CC(=O)OCC(=O)N(C)C2CCS(=O)(=O)C2)cc1OC` (stereo unspecified) the inhibition was -0.6%.
Compound `O=C(CSc1ccccn1)N/N=C/c1ccccc1[N+](=O)[O-]` has an inhibition of -6.71%.
With `Cc1nn(C)cc1/C=N/NC(=O)CSc1ccccn1` the inhibition was 3.55%.
Compound `O=C(CSc1ccccn1)N/N=C/c1cccc([N+](=O)[O-])c1` has an inhibition of 1.33%.
`Cc1ccnn1CC(=O)N/N=C/c1c[nH]c2ccccc12` showed an inhibition of 2.22%.
In the case of `O=C(CSc1nc2ccccc2s1)N/N=C/c1ccccc1C(=O)O`, the inhibition is reported as 10.8%.
With `O=C(CSc1nc2ccccc2s1)NCc1cc([N+](=O)[O-])ccc1O` the inhibition was -40.6%.
